Compound activity: PubChem BioAssay, NMMLSC
Anthrax LF prot: Bacillus anthracis LF protease inhibitors, primary screen, biochemical, multiplex microsphere, MLPCN library; Lethal factor (Bacillus anthracis), P15917; multiplex microsphere protease cleavage assay; inhibition, % at 10 µM; 360,000 tested, 0.12% active; further: plate controls were buffer without enzyme for full effect and enzyme alone for no effect
BoNT A protease: BoNT/A light chain protease inhibitors, primary screen, biochemical, flow cytometry, MLPCN library; Botulinum neurotoxin type A light chain protease (Clostridium botulinum A str. ATCC 3502); multiplex microsphere protease substrate cleavage; inhibition, % at 10 µM; 360,000 tested, 0.17% active; AID 588499, 2011; further: plate controls were buffer without enzyme for full effect and enzyme alone for no effect
Autofluor counter: compound fluorescence in toxin protease inhibitor counterscreen; fluorescence intensity (test concentration not listed); compound autofluorescence counterscreen, microsphere flow cytometry; hits give high values; 360,000 tested, 3.1% active; in the data active means fluorescence intensity above about 16000; inconclusive means no clear call, values can overlap the other calls
BoNT F protease: BoNT/F light chain protease inhibitors, primary screen, biochemical, flow cytometry, MLPCN library; Multiplex microsphere protease cleavage assay; inhibition, % at 10 µM; 360,000 tested, 0.22% active; AID 588497, 2011; in the data active means inhibition above about 35%, passing the limit was not always enough; inconclusive means no clear call, values can overlap the other calls; further: plate controls were buffer without enzyme for full effect and enzyme alone for no effect
* marks the source's active call; other numbers are inactive results. In the library only some 3.5% were active in any assay of this set; here they are far more common. Unless noted, no stated cut-off is given here; in the data, active means inhibition above about 30%; inconclusive means no clear call, values can overlap the other calls; inactive means below that.

Screening CC1=CC(=C2C(=O)NC(=O)NC2=O)C=C(C(F)(F)F)N1Cc1ccccc1 returned Anthrax LF prot 0, BoNT A protease 0, Autofluor counter 2065 and BoNT F protease -4.
Screening COc1ccc(Cl)cc1N(CC(=O)NC(C(C)C)C(C)C)S(C)(=O)=O returned Anthrax LF prot 6, BoNT A protease 1, Autofluor counter 1886 and BoNT F protease 9.
For C#CCNC(=O)C[C@@H]1C[C@@]2(C(=O)OCC)CCC=C2N(Cc2ccc(Cl)cc2Cl)C1=O the results were Anthrax LF prot 3, BoNT A protease 0, Autofluor counter 5858 and BoNT F protease 2.
`CC(=NNC(=S)N1CCCCC1)c1ccccn1` gave Anthrax LF prot 87*, BoNT A protease 28, Autofluor counter 3169 and BoNT F protease 73*.
Screening CSc1nc2ccc(Br)cc2[nH]1 returned Anthrax LF prot -3, BoNT A protease -1, Autofluor counter 4612 and BoNT F protease -5.
`COc1ccc(NC(=O)C2(C)CCCN(C(C)=O)C2)cc1F` (stereo unspecified) gave Anthrax LF prot -7, BoNT A protease 0, Autofluor counter 3508 and BoNT F protease -2.
For O=C(/C=C/c1c(Cl)cccc1Cl)NCCc1ccccc1 the results were Anthrax LF prot -1, BoNT A protease 1, Autofluor counter 20277* and BoNT F protease 2.
For Cn1c(SCC(=O)N/N=C/C=C/c2ccccc2[N+](=O)[O-])nc2ccccc21 the results were Anthrax LF prot -1, BoNT A protease -1, Autofluor counter 2441 and BoNT F protease -3.
COC(=O)c1[nH]c2ccccc2c1NS(=O)(=O)c1ccc(F)c(C)c1 was read as Anthrax LF prot -3, BoNT A protease 0, Autofluor counter 16616* and BoNT F protease -2.
For CCN(C(=O)c1cccnc1)c1ccccc1 the results were Anthrax LF prot 3, BoNT A protease 0, Autofluor counter 3661 and BoNT F protease -28.
O=C(Nc1cccc(OC(F)(F)F)c1)C1Cc2c(-c3ccccc3Oc3ccccc3)ccnc2O1 (stereo unspecified) was read as Anthrax LF prot -5, BoNT A protease -1, Autofluor counter 4142 and BoNT F protease -6.
COC(=O)c1ccccc1NC(=O)Nc1cc(C)cc(C)n1 was read as Anthrax LF prot -1, BoNT A protease 4, Autofluor counter 21356* and BoNT F protease 6.
For Cc1cc(C(=O)Nc2ccc3c(c2)OCO3)cs1 the results were Anthrax LF prot 1, BoNT A protease 0, Autofluor counter 10759 and BoNT F protease -12.
Screening CNC(=O)CSc1nnc(-c2ccncc2)n1Cc1ccccc1 returned Anthrax LF prot -2, BoNT A protease 0, Autofluor counter 16183* and BoNT F protease 1.
For COc1ccc(Oc2nc3ccccc3n(C)c2=O)cc1 the results were Anthrax LF prot -2, BoNT A protease 0, Autofluor counter 16246* and BoNT F protease -2.
`Cn1c(SCC(=O)NCc2cccs2)nnc1-c1cccs1` gave Anthrax LF prot -3, BoNT A protease 0, Autofluor counter 3324 and BoNT F protease 6.
O=C(Cc1ccc(-c2ccccc2)cc1)NCCN1CCOCC1 was read as Anthrax LF prot -1, BoNT A protease 0, Autofluor counter 3265 and BoNT F protease 18.
Screening O=C(COc1ccc2ccccc2c1Br)N1CCN(c2ccccn2)CC1 returned Anthrax LF prot -1, BoNT A protease 2, Autofluor counter 21691* and BoNT F protease 1.
For CCCCOC(=O)Nc1ccc(C(=O)OCCC)cc1 the results were Anthrax LF prot -6, BoNT A protease 2, Autofluor counter 22577* and BoNT F protease 2.
`CCCN1C(=O)c2ccccc2NC1c1ccc(Cl)c(Cl)c1` (stereo unspecified) gave Anthrax LF prot 6, BoNT A protease -1, Autofluor counter 4053 and BoNT F protease -14.
CCOc1ccc(C(=O)c2ccc(OCC)c(N)c2)cc1N was read as Anthrax LF prot -4, BoNT A protease 0, Autofluor counter 16397* and BoNT F protease -2.
For COc1ccc(C(=O)c2c(N)sc3c2CCN(C)C3)cc1 the results were Anthrax LF prot -7, BoNT A protease 34*, Autofluor counter 4611 and BoNT F protease -51.
For Cc1cc(S(=O)(=O)Nc2ccc3ccccc3c2)c(C)s1 the results were Anthrax LF prot -4, BoNT A protease 5, Autofluor counter 19290* and BoNT F protease 2.
Screening COCCN(C(=O)COC(=O)CCCc1c[nH]c2ccccc12)c1c(N)n(Cc2ccccc2)c(=O)[nH]c1=O returned Anthrax LF prot -5, BoNT A protease -1, Autofluor counter 3107 and BoNT F protease -9.
Screening Cc1csc(NC(=O)CSc2nnc(C)s2)n1 returned Anthrax LF prot -4, BoNT A protease 0, Autofluor counter 2632 and BoNT F protease -7.
For CC(C)C(OC(=O)c1nsc(Cl)c1Cl)C(=O)NC1CCCCC1 (stereo unspecified) the results were Anthrax LF prot 1, BoNT A protease 2, Autofluor counter 5895 and BoNT F protease 8.
`COc1ccc(OC)c(CN2CCN(C(=O)c3ccc(C)c(S(=O)(=O)Nc4ccccc4OC)c3)CC2)c1` gave Anthrax LF prot -7, BoNT A protease 0, Autofluor counter 4419 and BoNT F protease -12.
COC(=O)CCCC[C@@H]1O[C@H](CCc2ccccc2)CC2=C1C(=O)OC(C)(C)O2 was read as Anthrax LF prot 0, BoNT A protease 0, Autofluor counter 5583 and BoNT F protease 2.
`CC1CCN(c2nc3ccccc3nc2C(C#N)C(=O)OC2CCCCC2)CC1` (stereo unspecified) gave Anthrax LF prot 7, BoNT A protease 10, Autofluor counter 10980 and BoNT F protease 16.
O=C(CSc1nnc2scc(-c3ccc(Cl)cc3)n12)NCc1ccco1 was read as Anthrax LF prot -5, BoNT A protease -7, Autofluor counter 25480* and BoNT F protease -10.
Cc1ccc(NC(=O)COC(=O)Cc2c[nH]c3ccccc23)cc1 was read as Anthrax LF prot -10, BoNT A protease 0, Autofluor counter 3825 and BoNT F protease 0.
c1ccc(Cn2c(CNc3nc4ccccc4n3CCN3CCCCC3)nc3ccccc32)cc1 was read as Anthrax LF prot -2, BoNT A protease 0, Autofluor counter 3736 and BoNT F protease 1.
For CCOC(=O)c1cc(NC(=O)N(C(C)C)C2CCCCC2)c(C)nc1C the results were Anthrax LF prot -6, BoNT A protease 1, Autofluor counter 2869 and BoNT F protease 0.
`CCOc1ccc(NC(=O)CN(C2CCCCC2)S(C)(=O)=O)cc1` gave Anthrax LF prot -9, BoNT A protease inconclusive, Autofluor counter 22520* and BoNT F protease 0.
